Assay outcomes deposited in PubChem BioAssay by National Center for Advancing Translational Sciences (NCATS).
The entries come from a sample that favours hits as a whole.
NS1 function inh – inhibitors of influenza NS1 protein function; 270,000 compounds, 0.4% hits; Potency, µM (titrated, usually from 46.1 µM); AID 2326; calls by dose curve; further: actives are rising curves; nearly all actives have a fitted effect of over 50% in size
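A cell-based growth assay was used: compounds that relieve NS1-induced slow growth of budding yeast raise OD600. Assay medium was yeast nitrogen base with ammonium sulphate and -URA supplement, pH 6.0, with 2% galactose.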
Cruzain noTriton – cruzain (T. cruzi) inhibition without detergent; 200,000 compounds, 2.3% hits; purified cruzain, Z-FR-AMC fluorescence, no detergent; Potency, µM, actives largely listed as inhibitors; P25779; further: nearly all actives have a fitted effect of over 40% in size
Target sequence (P25779 123-467 limits assumed): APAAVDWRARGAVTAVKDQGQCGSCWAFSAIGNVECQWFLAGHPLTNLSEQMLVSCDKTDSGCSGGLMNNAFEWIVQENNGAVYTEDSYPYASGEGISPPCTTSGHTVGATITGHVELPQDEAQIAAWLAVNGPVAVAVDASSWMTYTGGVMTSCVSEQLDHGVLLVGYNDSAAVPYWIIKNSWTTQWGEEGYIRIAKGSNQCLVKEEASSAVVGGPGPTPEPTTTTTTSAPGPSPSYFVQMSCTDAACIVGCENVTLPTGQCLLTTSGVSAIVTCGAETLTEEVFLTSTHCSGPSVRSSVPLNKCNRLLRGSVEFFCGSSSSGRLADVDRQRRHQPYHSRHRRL
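Purified cruzain at 1.5 nM, pre-incubated 15 min with compound at room temperature in 100 mM sodium acetate pH 5.5, 5 mM DTT, 0.00005% Triton X-100. Reaction started with 2 uM Z-FR-AMC; AMC fluorescence increase over 60 s gives rate.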
Cruzain inh Det – inhibitors of Trypanosoma cruzi cruzain with detergent; P25779; purified cruzain, Z-FR-AMC fluorescence, 0.01% Triton; Potency, µM, actives largely listed as inhibitors; 200,000 compounds, 0.43% hits; further: nearly all actives have a fitted effect of over 40% in size
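Enzyme 1.5 nM, Z-FR-AMC 2 uM, NaOAc 100 mM pH 5.5, DTT 5 mM, Triton X-100 0.01%; 15 min RT compound preincubation; kinetic ex360/em450, 60 s delta.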
Each line names hits and unclear results; the compound was inactive in the other large screens. Unless noted, the call rests on the fitted dose curve; in most records, active means well fitted curve in the direction sought with a large enough effect; inconclusive means small, poorly fitted or top-dose-only effect, or another doubt; inactive means no such curve, though single readings can be large; an effect the other way counts as inactive or inconclusive.

C=CCC(C)(O)c1cccs1 (stereo not drawn)	none (no result: NS1 function inh)
Cc1ccc(OCC(=O)NC(=S)Nc2ccc3c4c(cccc24)CC3)cc1	Cruzain noTriton inconclusive
CC(C)CN(Cc1c(O)ccc2c3c(c(=O)oc12)CCC3)CC(C)C	Cruzain inh Det 28µM
COc1ccccc1-c1nnc(NC(=O)C(C)SC2=NCCS2)s1 (stereo not drawn)	Cruzain noTriton 16µM
N#Cc1c(NCCN)nc(-c2ccco2)c2c1CCCC2	Cruzain noTriton 25µM
COc1ccc2nc(-n3c(C)ccc3C)sc2c1	none
CC1CCN(S(=O)(=O)c2ccc3c(c2)N(CC(=O)NCCCN2CCCCC2)C(=O)CS3)CC1	none
CC(C)c1ccccc1NC(=O)Cn1c(/C=C/c2ccccc2)nc2ccccc21	none (no result: Cruzain noTriton, Cruzain inh Det)
c1ccc(C(c2ccccc2)N2CCCC3(CCNCC3)C2)cc1	none (no result: NS1 function inh)
Cc1cc(C(=O)N/N=C/c2ccc(Cl)c([N+](=O)[O-])c2)c(C)n1-c1ccc(F)cc1	Cruzain noTriton 7.9µM
Cc1cccc(-c2nc(SCCCOc3ccccc3Cl)n3[nH]c(=O)cc3n2)c1	Cruzain noTriton 15.8µM (no result: NS1 function inh)
O=C(COC(=O)C(Cc1c[nH]c2ccccc12)NC(=O)c1ccc(Cl)cc1)c1ccc(Cl)cc1 (stereo not drawn)	Cruzain noTriton inconclusive (no result: NS1 function inh)
Cc1cc(=O)c2c(O)c3c(O)cc(=O)c4c3c3c(cc(O)c1c23)C(C)(C)C=4O	none (no result: NS1 function inh)
CN1CCc2c(cc(O)c(O)c2Cl)C(c2cccc(Cl)c2)C1 (stereo not drawn)	Cruzain noTriton inconclusive
CC(=O)c1ccc(N2CCN(S(=O)(=O)c3ccc(-c4cc(C(F)(F)F)on4)s3)CC2)cc1	none (no result: NS1 function inh)
COc1ccc(C(C(=O)NC2CCCC2)N(C(=O)c2snc(-c3ccc(F)cc3)c2N)c2ccccc2)cc1 (stereo not drawn)	Cruzain noTriton 7.94µM
Cc1cccc(C(=O)Nc2c(-c3ccc(F)cc3)nc3ccccn23)c1	none (no result: NS1 function inh)
O=C(Nc1cc(Sc2ccccn2)cc([N+](=O)[O-])c1)c1ccc([N+](=O)[O-])cc1	Cruzain noTriton 31.6µM
COc1ccc(NS(=O)(=O)c2c(C)nc3scc(C)n3c2=O)cc1	none (no result: NS1 function inh)
CC(C)Cc1ccc(C(C)C(=O)Nc2ccccc2O)cc1 (stereo not drawn)	none (no result: Cruzain noTriton, Cruzain inh Det)
Cc1ccc(S(=O)(=O)Nc2ccc3nc(-c4cccc(Cl)c4)oc3c2)cc1	none (no result: NS1 function inh)
S=C(NCc1ccc2c(c1)OCO2)Nc1ccc(-c2nc3ccccc3[nH]2)cc1	Cruzain noTriton 20µM
COc1ccc(S(=O)(=O)c2c(Nc3ccccc3F)sc(C(=O)c3cccc(OC)c3)c2N)cc1	Cruzain noTriton 12.6µM (no result: NS1 function inh)
CCc1cc(=O)oc2c(C)c3c(cc12)CN(CCc1ccccc1)CO3	none (no result: NS1 function inh)
COc1cccc(C(=O)Nc2ccc3nc(SCC(=O)N4CCc5ccccc54)sc3c2)c1	Cruzain noTriton 13µM (no result: NS1 function inh)
COc1ccc(N(C(=O)c2ccn[nH]2)C(C(=O)NC2CCCC2)c2ccc(F)cc2)cc1 (stereo not drawn)	none (no result: Cruzain noTriton, Cruzain inh Det)
O=C(Nc1ccc(Cl)cc1)Nc1nnc(CSCc2ccc(Cl)cc2)s1	Cruzain noTriton 5µM
Cc1nc(C)c(CCNC(=O)c2ccccc2)s1	Cruzain noTriton inconclusive, Cruzain inh Det 28µM
COc1ccc2c(c1)C1C=CCC1C(c1cc3c(cc1Br)OCO3)N2 (stereo not drawn)	Cruzain noTriton 25.1µM
O=C(Nc1ccc(Cl)cc1Cl)c1ccc(-c2ccccc2)cc1	Cruzain noTriton 25µM
CCOC(=O)C1(C)C=C(Nc2ccc(O)cc2)C(=O)N1c1ccc(O)cc1 (stereo not drawn)	none
Cc1cccc(C(=O)Nc2ccc(C(=O)OCc3cc(=O)n4c(C)csc4n3)cc2)c1	none (no result: NS1 function inh)
CCC(=O)Nc1nonc1-c1nc2ccccc2n1Cc1ccccc1	none
C[C@@](N)(/C=C\c1ccccc1)C(=O)O	none
Nc1nc(SCC(=O)NCc2ccccc2Cl)[nH]c(=O)c1NC(=O)c1ccccc1F	Cruzain noTriton inconclusive
NCOC(=O)Cc1ccc(Br)cc1	none
COC(=O)c1c(-c2ccccc2)csc1NC(=O)c1c(-c2ccccc2)noc1C	Cruzain noTriton 20µM
CS/C(N)=C(C#N)/C(C#N)=C(\N)SC	none (no result: NS1 function inh)
O=C(CSc1nc2c(sc3ccccc32)c(=O)n1CCc1ccccc1)NCc1ccco1	Cruzain noTriton 5.01µM
COc1ccc(NC(=O)c2c(-c3ccc(C)cc3)nnc3ccccc23)cc1Cl	Cruzain noTriton inconclusive (no result: NS1 function inh)
C[C@H]1OC(=O)CC[C@@H]2[C@]1(C)CCC1[C@@]2(C)CC[C@@]2(C)C3CC(C)(C)CC[C@]3(CO)CC[C@]12C (stereo partly drawn)	none (no result: NS1 function inh)
CCn1c(=O)c2cc(C(=O)N(CCCOC(C)C)Cc3ccco3)sc2c2ccccc21	Cruzain noTriton inconclusive (no result: NS1 function inh)
Oc1c(C=C2N=c3ccccc3=N2)sc(=S)n1-c1ccccc1	Cruzain noTriton 10µM
Cc1nnc(-c2ccc(Oc3ccc(Br)cc3)c([N+](=O)[O-])c2)o1	none
CCOc1ccc(-c2nonc2NC(=O)c2oc3ccc(Cl)cc3c2C)cc1	none (no result: NS1 function inh)
CN(C)CCN1C(=O)CC[C@]2(C)C1=CC[C@@H]1[C@@H]2CC[C@]2(C)[C@H]1CC[C@]2(C)O	none
COc1cc(C(=O)Nc2nc(-c3cc(C)ccc3C)c(C)s2)ccc1OCC(=O)Nc1ccc(F)cc1	Cruzain noTriton 20µM
Cn1c(=O)cc(SCC(=O)N2CCN(c3ccccc3F)CC2)c2cc(Cl)ccc21	none (no result: NS1 function inh)
O=C(Cn1c(=O)c2cccn2c2ccccc21)NCCc1ccc(Cl)cc1	none (no result: Cruzain noTriton, Cruzain inh Det)
CCC1Oc2ccccc2N(CC(=O)NCc2ccco2)C1=O (stereo not drawn)	none (no result: Cruzain noTriton, Cruzain inh Det)
CCOc1ccc2c(ccc(/C=C\c3cc(C)c4cccnc4c3O)[n+]2C)c1	Cruzain inh Det 3.16µM
c1ccc2[nH]c(NCc3ccc4c(c3)OCO4)nc2c1	none (no result: Cruzain noTriton, Cruzain inh Det)
Cn1c(CCNC(=O)c2ccc(F)cc2)nc2ccccc21	Cruzain noTriton 2.5µM, Cruzain inh Det 11µM
